# In PubChem BioAssay AID504652 (National Center for Advancing Translational Sciences (NCATS), 2011):
# Hit rate of the full screen: of about 360,000 compounds, about 11,000 (3.1%) were called active. This is one part of a sample in which actives are shown more often than they occur. Unmarked numbers belong to inactive results. No stated cut-off is given here; in the data, active means activity change below about -30%; inactive means the rest.
# Target: D(1A) dopamine receptor (Homo sapiens) (UniProt P21728)
# Sequence (P21728 whole entry, looked up): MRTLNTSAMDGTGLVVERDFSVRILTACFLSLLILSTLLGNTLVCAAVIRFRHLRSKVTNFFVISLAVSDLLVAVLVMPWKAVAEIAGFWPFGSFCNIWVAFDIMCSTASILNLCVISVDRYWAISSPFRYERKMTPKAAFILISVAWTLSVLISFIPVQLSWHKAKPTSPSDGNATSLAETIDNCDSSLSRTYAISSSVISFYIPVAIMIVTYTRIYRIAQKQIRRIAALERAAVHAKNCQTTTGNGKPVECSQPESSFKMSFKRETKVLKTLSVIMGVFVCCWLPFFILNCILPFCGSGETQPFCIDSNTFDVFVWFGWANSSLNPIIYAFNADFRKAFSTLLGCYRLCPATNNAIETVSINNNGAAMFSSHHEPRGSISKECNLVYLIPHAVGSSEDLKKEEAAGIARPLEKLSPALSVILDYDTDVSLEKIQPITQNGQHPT
# Assay: Antagonist of Human D 1 Dopamine Receptor: qHTS
# Settings: HEK293 TREx D1 cells, calcium flux, dopamine EC80; at 10 µM; hits give low values
# Text: Dopamine receptors (DARs) are involved in the etiology and/or therapy of a number of neuropsychiatric and endocrine disorders. For instance, all receptor-based antiparkinsonian drugs work via stimulating the […] DAR subtype whereas all FDA-approved antipsychotic agents are antagonists of this receptor. […] There are three different types of allosteric modulators that we are seeking, two of which will stimulate or augment receptor signaling, allosteric agonists and potentiators, while the third, allosteric antagonists, will attenuate receptor signaling. The present primary screening assay measures compound antagonism after an EC80 addition of dopamine by tracking calcium flux in a […], inducible Hek293 Trex D1 cell line. NIH Chemical Genomics Center [NCGC] NIH Molecular Libraries Probe Centers Network [MLPCN] MLPCN Grant: NS064831-01 Assay Submitter (PI): David Sibley
# Freshly passaged cells are plated in 1536 well black, clear bottom plates at a density of 4000 cells/well in 3 ul of complete media containing 1x tetracycline inducer. After an overnight incubation at 30 C in 5% CO2, cells are loaded with 2 ul of the no wash Calcium Assay Kit (ABD Bioquest) and incubated at room temperature for 30 to 90 minutes. Agonist read: A 10 cycle (1 second/cycle) baseline measurement is taken and then the FDSS online 1536 pintool delivers 23 nl of compound library (as well as dopamine controls) to the plate. The plate is measured for kinetically at 1 cycle/sec for 180 seconds. Following the 180 second read, 1 ul of an EC80 (negative modulation assay) is delivered by an onboard pipette head. Measurements are taken kinetically for an additional 180 seconds.
# On the % scale 0 is the no-effect control and ±100 the full control effect.
row,SMILES,"activity change, negative = inhibition"
1,O=C(NCc1ccc(F)cc1)c1ccc(Cn2c(SCc3ccc(F)cc3)nc3cccnc32)cc1,-10.7%
2,CN1CCN(C2=NCCO2)CC1,-33% (active)
3,O=C(O)c1ccc2c(c1)N(Cc1ccc(F)cc1)C(=O)c1ccccc1S2=O (stereo not given),-20.6%
4,COc1ccc(C(=O)NCCn2nc(C)cc2C)cc1OC1CCN(C(C)=O)CC1,1.96%
5,CC(Oc1ccc(F)cc1F)C(=O)/C=C/N(C)C (stereo not given),2.85%
6,O=C(NCc1ccc2c(c1)CCN2C(=O)c1ccccc1)Nc1cc(F)ccc1F,1.84%
7,CCc1cc2c(-c3ccccc3)cc(=O)oc2c2c1OCN(Cc1ccc(C)cc1)C2,-3.71%
8,COC(=O)/C=C\C(=O)Nc1cccc([N+](=O)[O-])c1,16.7%
9,Cc1nc2c(c(C)nn2-c2ccccc2)c(C)c1CCC(=O)NCCc1ccc(Cl)cc1,-0.289%
10,COc1ccc(CNC(=O)COC(=O)c2c(C)nn(-c3ccccc3)c2C)cc1OC,-26%
11,COc1ccc(C)cc1NC(=O)CCc1c(C)nn(-c2ccc(N3CCOCC3)nn2)c1C,-25.9%
12,COc1cccc(-c2nnc(SCC(=O)N3CCC(C)CC3)o2)c1,2.47%
13,CCOc1cc(C2C(C(=O)OC)=CN(C3CCCC3)C=C2C(=O)OC)cc(Br)c1O,-30.9% (active)
14,Cc1ccc(OCCSc2nc(C)c(Cc3ccccc3)c(=O)[nH]2)cc1,-2.95%
15,Cc1ccc(CNC(=O)CCNS(=O)(=O)c2ccc3c(c2)oc(=O)n3C)cc1,-2.95%
16,Cn1c(CN2CCOCC2)nc2cc(NC(=O)c3ccc(Cl)cc3)ccc21,-2.81%
17,COCCCNC(=S)NC(=O)c1ccc([N+](=O)[O-])cc1,5.38%
18,Cn1c(=O)oc2cc(S(=O)(=O)N3CCC(C(=O)Nc4ccc(OC(F)(F)F)cc4)CC3)ccc21,-36.4% (active)
19,COc1ccc2[nH]c3c(c2c1)CCN(C(=O)CCC1CCCC1)C3c1ccc(F)cc1 (stereo not given),-3.48%
20,Clc1cccc(Cl)c1OCCOCCNCc1ccccc1,-39.7% (active)
21,COc1ccc(OCC(=O)NCCS(=O)(=O)N2CCN(c3ccc(F)cc3)CC2)cc1,-3.53%
22,CCOc1ccc(N2CC(c3nc4ccccc4n3CCOc3ccc(OC)cc3)CC2=O)cc1 (stereo not given),-7.94%
23,COc1ccc(OCCn2cc(C(=O)C3CCCCC3)c3ccccc32)cc1,10.3%

row,SMILES,"activity change, negative = inhibition"
1,CN(c1ccccc1)S(=O)(=O)c1cccc(NC(=O)Cc2c(F)cccc2Cl)c1,-47.4% (active)
2,COc1ccc(-n2c(=O)c3ccccc3n(Cc3ccccc3Cl)c2=O)cc1,-11.1%
3,Cc1ccc(CN2COc3cc(C)c4c(oc(=O)c5ccccc54)c3C2)cc1,3.2%
4,COc1ccc(F)cc1S(=O)(=O)NCC(c1ccc2c(c1)OCO2)N1CCN(C)CC1 (stereo not given),-2.95%
5,O=C(COC(=O)c1cnc(Cl)c(Cl)c1)NCc1ccco1,-8.31%
6,O=C(CN1C(=O)COc2ccc(S(=O)(=O)N3CCCCCC3)cc21)N1CCN(c2cccc(C(F)(F)F)c2)CC1,-0.903%
7,Cc1ccc(C(=O)OCC(=O)NCc2cc(C)c(O)c(C)c2)cc1S(=O)(=O)N1CCCCC1,-93.9% (active)
8,COc1ccc(-c2nn(CC(=O)Nc3ccccc3F)c3c2cnc2ccc(F)cc23)cc1,-0.202%
9,COC(=O)c1ccccc1NC(=O)CSc1nnnn1C,-7.79%
10,COc1ccc(CCNS(=O)(=O)c2cc(-c3cc(C)no3)ccc2C)cc1OC,9.26%
11,Cc1cc(C)c2nc(N(CCN(C)C)C(=O)/C=C/c3cccs3)sc2c1,6.71%
12,CCOc1cccc2c1N[C@@H](c1ccc(C(=O)O)cc1)[C@H]1CC=C[C@@H]21,-19.7%
13,CC(C)(COC(=O)Nc1ccccc1)COC(=O)Nc1ccccc1,-3.78%
14,Cn1cnc([N+](=O)[O-])c1Sc1ccccc1,1.72%
15,COc1ccc(S(=O)(=O)c2c(Nc3cccc(Cl)c3)sc(C(=O)c3ccccc3)c2N)cc1,-73.9% (active)
16,CC(=O)N1CCCc2cc(S(=O)(=O)N3CCC(C(=O)NCc4ccc(F)cc4)CC3)ccc21,-2.54%
17,COc1ccc(C(=O)C2CCCN(Cc3cccn3-c3ccccn3)C2)c(C)c1 (stereo not given),-34.5% (active)
18,CCc1ccc(NC(=O)CSc2nc3c([nH]c4ccccc43)c(=O)n2-c2cccc(OC)c2)cc1,-24.8%
19,O=C(NCCOc1cccnc1)c1ccc(OC2CCN(Cc3ccccn3)CC2)cc1,-0.574%
20,CC(C)CC(=O)NCC(c1ccc2c(c1)OCO2)N1CCN(c2ccc(F)cc2)CC1 (stereo not given),19.3%
21,NS(=O)(=O)c1ccc(CCNC(=O)CCCCCn2c(=O)[nH]c3ccccc3c2=O)cc1,5.32%
22,O=C(CSc1nc2ccccc2nc1Cc1ccccc1)N1CCCCC1,-12.3%
